The values below come from ChEMBL document CHEMBL4513216, “Probing the Open Global Health Chemical Diversity Library for Multistage-Active Starting Points for Next-Generation Antimalarials” (ACS Infect Dis, 2020).

Hit rate of the full screen: of about 68,000 compounds, about 2,700 (4%) showed an effect of 50% or more. This excerpt belongs to a sample that is enriched for strong results.

This test relates to Plasmodium berghei. Briefly: Screen against P. berghei liver stage (PbLuc), transformed with Luciferase, at 2uM. The format is functional, HepG2. The conditions noted are these: tested at 2 uM.
As to `Cc1cc(C)n(C2CCCN(C(=O)c3cc(C(N)=O)cs3)C2)n1` (stereo unspecified), the INHIBITION was 20.93%.
The figure for `Cc1ccc(C(=O)N(C2CC2)C2CC(=O)NC2=O)cc1F` (stereo unspecified) is 59.93%.
In the case of `CC(=O)NCCc1ccc(S(=O)(=O)Nc2ccc(C)cc2F)s1`, the INHIBITION is 22.16%.
The figure for `Cc1nc(C)n(CC2CCCCN2CC(=O)Nc2cccnc2)n1` (stereo unspecified) is -12.75%.
As for `Cc1nc(C)c(C(C)NCc2c(C)nn(C)c2N(C)C)s1` (stereo unspecified), the INHIBITION was found to be -30.49%.
Turning to `CS(=O)(=O)N[C@@H]1CCN(Cc2cccnc2)[C@H]1Cc1ccccc1`, the INHIBITION is listed as 7.26%.
In the case of `NCC1CN(C(=O)c2cccc(-n3cccn3)c2)CCO1` (stereo unspecified), the INHIBITION is on record as 45.82%.
The figure for `O=C(NC1CCCCC1)NC1CCCc2c1cnn2CCO` (stereo unspecified) is -39.36%; for `CCc1n[nH]c(C2CN(Cc3nnc(C4CCC4)o3)CCO2)n1` (stereo unspecified) it is -45.21%; for `CS(=O)(=O)N(Cc1ccon1)c1ccc2c(c1)OCO2` it is 37.25%.
As for `CC(C(=O)Nc1nccs1)N1CCc2nn(C)c(=O)cc2C1` (stereo unspecified), the INHIBITION worked out at 16.82%.
The figure for `CCc1ccccc1CN1CC[C@@H](NC(=O)c2cccnc2)[C@H](O)C1` is -44.59%; for `CC(C)c1cc(C(=O)N2CCC3(CCc4ccccc4C(=O)N3)C2)on1` (stereo unspecified) it is 9.9%; for `CCNC(c1ccc(C(C)C)cc1)c1cccnc1` (stereo unspecified) it is 58.05%.
Regarding `COCCN1CCC2(CC1)CN(C(=O)c1ccco1)CCO2`, the INHIBITION is recorded as 45.22%.
As for `CCC1c2ccsc2CCN1C(=O)NCc1cccnc1OC` (stereo unspecified), the INHIBITION was 66.27%.
Consider `Cc1c(C(=O)N2CCN(C)[C@@H]3CS(=O)(=O)C[C@@H]32)[nH]c2ccc(F)cc12`, for which the INHIBITION was 28.95%.
As to `COc1ccc(CN2CCC(c3cc(O)nc(C)n3)C2)c(OC)c1` (stereo unspecified), the INHIBITION is given as 52.01%.
For the molecule `CN1CCN(Cc2cn3c(n2)CN(C(=O)c2cccn2C)CC3)CC1`, the INHIBITION is -36.65%.
As to `CCn1nc(C)c(CNC(=O)c2nnc3ccc(Cl)cc3n2)c1C`, the INHIBITION was 26.56%.
The figure for `NC(=O)CN1CCC(C(=O)NCCn2cc(Cl)cn2)CC1` is -10.84%; for `CCn1cc(NC(=O)Nc2ccc3c(c2)OCCO3)cn1` it is -27.62%.
Take `COc1ccc(C(=O)N2CCOCC2c2ccc(C)o2)cc1` (stereo unspecified): the INHIBITION was 39.93%.
As to `c1cc(CN2CCCCC2c2ccc(Nc3cnccn3)nc2)ccn1` (stereo unspecified), the INHIBITION is on record as 42.53%.
The figure for `COCCNC(=O)C(C)n1nc(-c2ccc(C)o2)cc(N)c1=O` (stereo unspecified) is -21.09%; for `COC(=O)Cn1ccc(NS(=O)(=O)c2ccc3c(c2)CCC3)n1` it is 53.98%; for `CC(=O)NC[C@H]1C[C@@H]2CCN1C[C@@H]2c1cc(-c2cccs2)nn1C` it is 35.89%.
The figure for `Cc1cc(C)nc(C2CCCN2C(=O)c2cnccn2)n1` (stereo unspecified) is -48.89%; for `CC(C)c1noc(CCC(=O)N2CCN(C)CC2c2ccccc2)n1` (stereo unspecified) it is 57.59%; for `Oc1cc(-c2ccccn2)nc(C2CCN(Cc3ccncc3)CC2)n1` it is -1.49%.
The figure for `CC(C)CC(=O)NS(=O)(=O)c1ccc2c(c1)OCCCO2` is -32.2%; for `COc1ccc(F)cc1C(=O)C1CCCN(Cc2ccc(C)s2)C1` (stereo unspecified) it is 49.02%.
Take `CC(C)c1nc(CN2CCOC(Cn3cncn3)C2)cs1` (stereo unspecified): the INHIBITION came out at 11.2%.
Take `COCCC1COC2(CCN(C(=O)Cc3ccccc3)CC2)C1` (stereo unspecified): the INHIBITION is -19.07%.
The figure for `COCc1nnc(C(=O)N2CCCC(O)C2)o1` (stereo unspecified) is 30.88%.
The figure for `CN(Cc1ccc(O)cc1)C(=O)NC1CCCN(c2ncccn2)C1` (stereo unspecified) is 36.95%; for `COc1c(C)cnc(CNC(=O)CCOCC(C)C)c1C` it is 5.17%; for `CN(Cc1ccc(Cl)s1)C(=O)NCCC(=O)N1CCCCCC1` it is -12.84%.
On to `CS(=O)(=O)N[C@H]1CCO[C@]2(CCN(C(=O)c3ccccn3)C2)C1`, for which the INHIBITION was 36.75%.
In the case of `NC(=O)CC1CCN(CC(O)c2ccc(Br)cc2)CC1` (stereo unspecified), the INHIBITION is -58.06%.
Turning to `CCc1cc(C(F)(F)F)c2c(C)nn(CC(=O)O)c2n1`, the INHIBITION amounted to 57.33%.
As to `CNC(=O)CN1CCOCC2(CN(CCC(F)(F)F)CCO2)C1` (stereo unspecified), the INHIBITION was 53.46%.
The figure for `CCc1nc(CN(C(C)=O)C2CCN(CCc3ccncc3)C2)no1` (stereo unspecified) is -21.22%; for `CCOc1ncnc2c1CCN(C(=O)c1ccncc1F)CC2` it is 28.85%.
The figure for `c1coc(CN2CCC(c3ccc4c(c3)OCO4)CC2)c1` is -8.85%.
Take `COCCN(CCOC)C(=O)NC1CCCCC1`: the INHIBITION was -20.08%.
With `Cc1cnc2c(c1NCc1ccc(F)cc1)c(=O)n(C)c(=O)n2C`, the INHIBITION is recorded as -5.61%.
The figure for `Cc1cc(N2CCN(Cc3ccccc3)CC(O)C2)cc(C)n1` (stereo unspecified) is 74.94%.
`Cc1nn(C)c(Cl)c1C1CCCN1C(=O)c1cnccn1` (stereo unspecified): the INHIBITION was 3.86%.
Turning to `Cc1noc(C(C)C)c1C(=O)NCCCN1CCC(C)CC1`, the INHIBITION is recorded as -15.34%.
The figure for `c1cnn(CC2CN(Cc3csc(C4CCCCC4)n3)CCO2)c1` (stereo unspecified) is -43.79%; for `CC(C)c1ccc(-n2cc(O)c(C(=O)O)n2)cc1` it is 23.16%; for `CCN1CCN(CC(O)c2ccc(Br)cc2)CC1` (stereo unspecified) it is 63.46%.
The figure for `Cc1cc(C)cc(N2CCN(Cc3cccc(CCN)c3)CC2=O)c1` is 10.92%; for `c1coc(-c2nnc(CN3CCCC(CN4CCCCCC4)C3)o2)c1` (stereo unspecified) it is -22.43%; for `CSc1ccc(NC(=O)Cc2cccc(O)c2)nc1` it is 55.36%.
The figure for `COc1cc(S(=O)(=O)N2CCCc3ccccc32)cc(C(=O)O)c1OC` is 56.72%; for `CCN1CC(COc2ccc(OC)cc2)Oc2ccncc2S1(=O)=O` (stereo unspecified) it is 18.99%; for `CCCC1COCCN1Cc1ccc(S(=O)(=O)NC)cc1` (stereo unspecified) it is 30.96%.
Take `O=C(NCCc1ccccc1)NCC(O)c1cccs1` (stereo unspecified): the INHIBITION is on record as 1.48%.
The figure for `COCCC(=O)N1CCC2(COCc3cnc(NCC4CC4)nc32)C1` (stereo unspecified) is -20.77%.
The figure for `CCc1nc2n(n1)CC(NCc1cn(C)nc1-c1cccnc1)CC2` (stereo unspecified) is 54.29%; for `O=C(N1CCCC1)N1CCC(Nc2ccncn2)CC1` it is 39.44%.
The figure for `COc1cccc(S(=O)(=O)N2CCCCC2CCN2CCCC2=O)c1` (stereo unspecified) is 25.51%; for `CC(C(=O)Nc1ccnn1C(C)C)N1CCc2nn(C)c(=O)cc2C1` (stereo unspecified) it is -15.38%; for `Cc1ccc(Nc2nccc(C3CCN(CC(N)=O)C3)n2)nc1` (stereo unspecified) it is 85.75%.
Regarding `Cc1cc(CN2CCC3(CC2)CC(C(=O)O)N(C(=O)C2CC2)C3)oc1C` (stereo unspecified), the INHIBITION was determined as 9.11%.
The figure for `O=C1N[C@@H]2CCN(C(=O)C3CC3)[C@@H]2C(=O)N1c1ccc(F)cc1` is 34.24%; for `Cc1ccc(C)c(NC(=O)c2coc(C)n2)c1` it is 48.68%; for `Cc1noc(C)c1CN1CC[C@H]2OCC[C@@]2(C(=O)NC2CCCC2)C1` it is -6.61%.
For the molecule `Cc1n[nH]c(C2CN(Cc3nnc(C4CC4)n3C)CCO2)n1` (stereo unspecified), the INHIBITION came to -82.49%.
